Measured values as given in PubChem BioAssay.
Values without a mark were called inactive. Activity calls are given as the source filed them. How the calls were made is not given here. Where a SMILES comes first, the peptide text is derived from it. The star is where a group is joined. Boc = CC(C)(C)OC(=O)*

Assays:
[1] = system: Botulinum neurotoxin type F light chain protease (Clostridium botulinum); experiment: Clostridium botulinum type F light chain protease inhibitors, microsphere substrate cleavage, validation (AID 588459); conditions: multiplex microsphere protease substrate cleavage assay, flow cytometry; at 10 µM; hits give high values
[2] = molecular target: Botulinum neurotoxin type A (Clostridium botulinum) (UniProt P0DPI0); experiment: BoNT/A light chain protease inhibitors, biochemical, multiplex microsphere flow cytometry, validation set (AID 588460); conditions: at 10 µM, hits give high values
Chain of Botulinum neurotoxin type A (Clostridium botulinum) (P0DPI0 whole entry, looked up): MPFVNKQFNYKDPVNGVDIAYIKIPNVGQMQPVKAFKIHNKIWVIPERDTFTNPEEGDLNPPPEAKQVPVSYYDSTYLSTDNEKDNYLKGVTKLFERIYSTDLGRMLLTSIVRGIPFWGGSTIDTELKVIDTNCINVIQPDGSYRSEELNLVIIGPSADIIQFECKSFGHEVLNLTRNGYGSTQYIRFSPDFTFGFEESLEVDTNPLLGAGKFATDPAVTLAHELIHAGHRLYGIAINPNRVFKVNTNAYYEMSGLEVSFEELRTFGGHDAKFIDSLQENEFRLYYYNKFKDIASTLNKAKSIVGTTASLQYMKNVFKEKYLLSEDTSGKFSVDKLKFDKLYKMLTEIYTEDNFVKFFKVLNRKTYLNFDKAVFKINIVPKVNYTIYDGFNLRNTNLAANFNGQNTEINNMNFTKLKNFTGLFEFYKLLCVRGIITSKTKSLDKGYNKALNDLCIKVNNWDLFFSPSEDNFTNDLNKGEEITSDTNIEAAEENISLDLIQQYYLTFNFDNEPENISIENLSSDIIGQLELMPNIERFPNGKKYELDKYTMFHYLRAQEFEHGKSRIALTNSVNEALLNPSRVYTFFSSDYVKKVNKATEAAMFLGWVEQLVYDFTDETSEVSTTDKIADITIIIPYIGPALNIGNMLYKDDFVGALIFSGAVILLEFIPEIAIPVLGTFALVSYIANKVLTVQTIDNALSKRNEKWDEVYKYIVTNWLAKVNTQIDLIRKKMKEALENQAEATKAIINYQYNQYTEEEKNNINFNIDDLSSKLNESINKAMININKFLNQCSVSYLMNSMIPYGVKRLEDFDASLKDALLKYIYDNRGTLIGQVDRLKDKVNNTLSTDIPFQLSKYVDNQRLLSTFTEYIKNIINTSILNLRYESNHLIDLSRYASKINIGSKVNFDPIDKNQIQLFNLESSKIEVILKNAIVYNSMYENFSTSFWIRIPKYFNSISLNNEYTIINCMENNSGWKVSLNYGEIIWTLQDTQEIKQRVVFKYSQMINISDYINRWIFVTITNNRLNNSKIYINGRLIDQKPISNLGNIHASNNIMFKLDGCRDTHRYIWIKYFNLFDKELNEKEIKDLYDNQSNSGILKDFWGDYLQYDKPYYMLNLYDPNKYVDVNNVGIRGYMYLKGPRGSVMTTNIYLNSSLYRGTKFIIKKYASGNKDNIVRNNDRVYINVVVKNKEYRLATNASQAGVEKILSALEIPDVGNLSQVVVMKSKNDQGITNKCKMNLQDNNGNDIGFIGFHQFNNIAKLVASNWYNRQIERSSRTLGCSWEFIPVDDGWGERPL

[3] = molecular target: Lethal factor (Bacillus anthracis) (UniProt P15917); experiment: Bacillus anthracis lethal factor inhibition, microsphere flow cytometry protease assay, validation at 10 µM (AID 588461); conditions: multiplex microsphere protease cleavage assay, hits give high values
Chain of Lethal factor (Bacillus anthracis) (P15917 whole entry, looked up): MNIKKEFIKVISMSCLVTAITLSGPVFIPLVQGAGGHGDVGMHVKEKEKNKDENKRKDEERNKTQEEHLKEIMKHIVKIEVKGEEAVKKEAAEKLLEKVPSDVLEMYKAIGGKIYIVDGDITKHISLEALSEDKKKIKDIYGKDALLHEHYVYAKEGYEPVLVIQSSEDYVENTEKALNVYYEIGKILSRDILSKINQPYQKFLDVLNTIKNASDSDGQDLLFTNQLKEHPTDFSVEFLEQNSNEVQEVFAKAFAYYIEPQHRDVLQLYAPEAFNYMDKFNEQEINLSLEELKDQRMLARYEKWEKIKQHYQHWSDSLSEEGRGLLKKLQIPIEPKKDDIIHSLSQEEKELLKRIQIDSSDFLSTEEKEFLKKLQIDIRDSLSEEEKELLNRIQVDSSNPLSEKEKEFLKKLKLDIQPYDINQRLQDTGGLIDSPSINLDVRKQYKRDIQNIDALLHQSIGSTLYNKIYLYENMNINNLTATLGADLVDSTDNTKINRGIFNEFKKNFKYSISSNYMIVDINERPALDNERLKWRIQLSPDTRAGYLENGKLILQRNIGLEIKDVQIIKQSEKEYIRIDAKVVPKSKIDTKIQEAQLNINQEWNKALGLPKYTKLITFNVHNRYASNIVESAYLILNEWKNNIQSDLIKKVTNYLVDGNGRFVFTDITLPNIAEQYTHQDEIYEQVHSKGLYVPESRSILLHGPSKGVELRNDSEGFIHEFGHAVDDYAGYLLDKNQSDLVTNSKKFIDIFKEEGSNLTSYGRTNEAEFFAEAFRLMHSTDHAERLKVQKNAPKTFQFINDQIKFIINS

SMILES | inhibition [1] | inhibition [2] | inhibition [3]
COC(=O)c1[nH]c2ccccc2c1NC(=O)CN1CCN(C/C=C/c2ccccc2)CC1 | -2.6% | -1.4% | -4.7%
COc1ccc(-c2cc(C(=O)N3CCOCC3)c3cc(C)ccc3n2)cc1 | -8.2% | -2.6% | 2.3%
COc1c(C=O)c(CCN(C)C(=O)c2ccc(F)cc2)cc2c1OCO2 | 3% | -1.5% | -4.4%
CC(=O)C1=C(O)C(=O)N(Cc2cccnc2)C1c1ccc(C(C)C)cc1 (configuration not stated) | 3.2% | 4.3% | 7%
CC(=O)c1c(C)[nH]c(C(=O)OCc2ccccc2)c1C | 2.9% | 0.8% | -6.6%
Nc1cccc2c1nnn2C1OC(CO)C(O)C(O)C1O (configuration not stated) | 0.7% | 0.1% | 3.5%
COc1ccc(-c2nc(C)c(C(C)=O)n2O)cc1OC | -3.6% | -1.6% | -3.9%
CCOCC(=O)Nc1ccccc1C(=O)N1CCOCC1 | 32.5% (active) | 14.3% | 6.3%
CCN(CC)CCOC(=O)C(c1ccccc1)c1ccccc1 | 1.8% | -1.6% | -3.7%
CN(C)c1cc(NC(=O)CN2CCOCC2)c2ccccc2n1 | 0% | -1.5% | -4.6%
C[C@]12C=CC(=O)C=C1CCC1C3CC[C@](O)(C(=O)CO)[C@@]3(C)CC3OC312 (some centres not stated) | -1.8% | -2.7% | -7.3%
NC[C@H]1O[C@H](O[C@H]2[C@H](O)[C@@H](O[C@H]3O[C@H](CO)[C@@H](O)[C@H](N)[C@H]3O)[C@H](N)C[C@@H]2N)[C@H](N)C[C@@H]1O | 3.4% | -1.1% | -1.8%
O=C(O)CCC(=O)c1ccc(-c2ccccc2)cc1 | -4.5% | -1.1% | 2.1%
Cn1nc(-c2ccc(Cl)cc2)nc2c(=O)n(C)c(=O)nc1-2 | -0.5% | 2% | 3.7%
Cc1ccccc1C(=O)NCC(=O)O | 1.1% | 2.7% | 2.8%
CCn1ccnc1CN(C)Cc1cn(-c2cccc(C)c2)nc1-c1cccc(F)c1 | 0.6% | -0.3% | -3.5%
C[C@]12CC[C@@H]3c4ccc(O)cc4CC[C@H]3[C@@H]1C[C@@H](O)[C@@H]2O[C@@H]1O[C@H](C(=O)O)[C@@H](O)[C@H](O)[C@H]1O | -1.9% | 0.2% | -6.5%
C=CCC1(Cl)C(=O)C(Cl)=C(N2CCOCC2)C1(OC)OC (configuration not stated) | -1.2% | -1.2% | 0%
CC(=O)OCC(=O)[C@@]1(O)[C@H](C)C[C@H]2[C@@H]3CCC4=CC(=O)C=C[C@]4(C)[C@@]3(F)[C@@H](O)C[C@@]21C | 3% | 0.4% | 6.7%
O=C(/C=C/c1ccccc1)NC(=O)c1ccccc1O | -4.2% | -1.7% | -5.7%
OCCN(Cc1nc(-c2ccc3c(c2)OCO3)no1)Cc1cccs1 | 2.4% | 0.4% | 2%
CC1(C)CC(NC(=O)C23CCC(C)(C(=O)C2=O)C3(C)C)CC(C)(C)N1 (configuration not stated) | 2.9% | -0.7% | -4.5%
COc1ccc(Cc2nc(-c3ccc(Br)cc3)no2)cc1 | -0.7% | -1.6% | -5.8%
c1ccc(Cn2nnc3cnccc32)cc1 | 3.6% | -0.8% | 1.4%
CC(C)CC(NC(=O)C1CCCN1C(=O)OC(C)(C)C)C(=O)NCC(N)=O (stereo not drawn) (Boc-Pro-Leu-Gly-NH2; configuration not given here) | 3.5% | 0.3% | 4.3%
COc1ccc2[nH]cc(C3N4CC5(C)CN3CC(C)(C4)C5=O)c2c1 (configuration not stated) | 3% | -0.2% | 4.1%
N#C/C(C(N)=O)=c1/ccc2c(c1)N1C3=C(CCCC3)CC3CCCCC31N=2 (configuration not stated) | -0.8% | 2.4% | -2.3%
Cc1nnc(NS(=O)(=O)c2ccc(N)cc2)s1 | 2.8% | -1.1% | -2.8%
O=C(Nc1ccccc1C(=O)N1CCCCCC1)c1ccccc1Cl | -2.3% | 0% | -1.1%
